The nature of assay [1]: qHTS RealTime-Glo MT Cell Viability Assay in HepG2 cells - 40 hour (AID 1224870). Further: nearly all actives have a fitted effect of over 50% in size. In a few lines: (§1)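 HepG2 cells (600/well) mixed with RealTime-Glo MT reagent, settled 5 h at 37 C/5% CO2 before compound addition. Nonlytic NanoLuc luminescence from viable-cell prosubstrate reduction read repeatedly during 40 h treatment at 37 C.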
(In general: In qHTS, concentration-response curves come from the screen itself.)

The nature of assay [2]: A CellTox Green Cytotoxicity Assay to monitor cytotoxicity in HEK293 cells - 40 hour (AID 1224871). Further: nearly all actives have a fitted effect of over 45% in size. The method in brief:
(§2)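 Nonlytic real-time cytotoxicity: HEK293 + CellTox Green reagent plated, 5 h preincubation, pintool compound addition (23 nL in DMSO), 37 C for 40 h, fluorescence measured at successive time points.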

A short description of assay [3]: qHTS RealTime-Glo MT Cell Viability Assay in HEK293 cells - 16 hour (AID 1224872). Further: nearly all actives have a fitted effect of over 50% in size. Further: potency means the concentration at half of the fitted maximal effect. On activity change, negative = cytotoxicity: top concentration of the series differs between compounds. In a few lines: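 HEK293 cells were seeded at 600 cells/well together with NanoLuc luciferase and cell-permeant prosubstrate, preincubated 5 h at 37 C/5% CO2, then given compound in DMSO by pintool. Luminescence from viable-cell prosubstrate reduction was read repeatedly over 40 h.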

Assay [4] can be described thus: qHTS RealTime-Glo MT Cell Viability Assay in HepG2 cells - 8 hour (AID 1224873). Further: nearly all actives have a fitted effect of over 55% in size. In a few lines:
as §1

Assay [5] in a line: qHTS RealTime-Glo MT Cell Viability Assay in HEK293 cells - 40 hour (AID 1224874). Further: nearly all actives have a fitted effect of over 50% in size. Further: potency means the concentration at half of the fitted maximal effect. The following applies: RealTime-Glo luminescence; max response: active compounds read low. The method in brief: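 Cells were seeded together with NanoLuc luciferase and a prosubstrate that viable cells reduce to a luciferase substrate. After a 5 h incubation at 37 C/5% CO2, compounds were added and luminescence was measured repeatedly during 40 h of treatment.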

Assay [6] can be described thus: A CellTox Green Cytotoxicity Assay to monitor cytotoxicity in HEK293 cells - 24 hour (AID 1224875). Further: series mostly up to about 77 µM; nearly all actives have a fitted effect of over 45% in size. The method in brief:
as §2

Assay [7] is described as follows: A CellTox Green Cytotoxicity Assay to monitor cytotoxicity in HepG2 cells - 16 hour (AID 1224876). Further: nearly all actives have a fitted effect of over 45% in size. The method in brief:
(§3)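 Read-out is fluorescence of a cyanine dye excluded from live cells that stains DNA of dead HepG2 cells, with signal proportional to cytotoxicity. Plates were read at 0, 8, 16, 24, 32 and 40 h after compound addition.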

The nature of assay [8]: qHTS RealTime-Glo MT Cell Viability Assay in HepG2 cells - 32 hour (AID 1224877). Further: nearly all actives have a fitted effect of over 55% in size. The method in brief: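 HepG2 cells were seeded at 600 cells/well together with NanoLuc luciferase and a cell-permeant prosubstrate, preincubated 5 h at 37 C/5% CO2, then pin-dosed with compounds in DMSO. Nonlytic luminescence from viable cells was read at each time point.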
A short description of assay [9]: A CellTox Green Cytotoxicity Assay to monitor cytotoxicity in HepG2 cells - 24 hour (AID 1224878). Further: nearly all actives have a fitted effect of over 45% in size. The method in brief: as §3
A short description of assay [10]: A CellTox Green Cytotoxicity Assay to monitor cytotoxicity in HepG2 cells - 40 hour (AID 1224879). Further: nearly all actives have a fitted effect of over 40% in size. The method in brief: as §3

Results filed as inconclusive are left out. A number with no mark means an inactive call. Calls of active or inactive are those of the source. The call rests on the fitted dose curve; in most records, active means well fitted curve in the direction sought with a large enough effect in the repeat runs; inconclusive means weak or mixed curves; inactive means no such curve, though single readings can be large; an effect the other way counts as inactive or inconclusive.
On the % scale 0 is the no-effect control and ±100 the full control effect.

On to `O=[N+]([O-])c1ccc(F)cc1F`, for which the Potency result in assay [1], in assay [2], in [3], in assay [4], in assay [6] and in assay [7] was “inactive” each time. Moreover, the Potency result in [8], in [9] and in assay [10] was “inactive” throughout. In addition, in assay [5], the max response is 9.7%.
For the compound `COc1ccc(CCN(C)CCCC(C#N)(c2cc(OC)c(OC)c(OC)c2)C(C)C)cc1OC` (stereo unspecified), the Potency entry in assay [1], in assay [2], in [4], in assay [6], in [7] and in [8] was “inactive” in each case. For the same compound, the results for the Potency in [3] and in [5] were 10.7 µM (active) and 23.9 µM (active), respectively.
For `NCCc1cnc[nH]1`, the Potency entry in [1], in [2], in [3], in [4], in assay [6] and in assay [7] was “inactive” throughout. For the same compound, the Potency result in [8], in assay [9] and in assay [10] was “inactive” in each case. The max response in assay [5] was -0.307%.
On to `CC(C)NCCCC1(C(N)=O)c2ccccc2-c2ccccc21`, for which the Potency result in [1], in [2], in [3], in assay [4], in [6] and in assay [7] was “inactive” each time. Moreover, the Potency entry in [8], in assay [9] and in assay [10] was “inactive” each time. For the same compound, the max response in [5] was -19.1%.
On to `CC(C)(CC(=O)O)C(=O)O`, for which the Potency result in assay [1], in assay [2], in [3], in assay [4], in assay [6] and in assay [7] was “inactive” throughout. The Potency entry in assay [8] and in [9] was “inactive” in each case. The max response in [5] is 0.211%.
With `O=C[C@H](O)[C@@H](O)[C@H](O)[C@H](O)CO`, the Potency result in assay [1], in [2], in [3], in assay [4], in assay [6] and in assay [7] was “inactive” in each case. In addition, the Potency result in assay [8], in assay [9] and in [10] was “inactive” each time. Besides, in assay [5], the max response is 17.2%.
Take `CCCCNC(=O)NCCCC`: the Potency entry in assay [1], in assay [2], in [3], in assay [4], in assay [6] and in assay [7] was “inactive” each time. Moreover, the Potency entry in assay [8], in assay [9] and in assay [10] was “inactive” in each case. Also, the max response in [5] was -3.77%.
In the case of `Cc1cc(O)cc2c1O[C@](C)(CCC[C@H](C)CCC[C@H](C)CCCC(C)C)CC2`, the Potency entry in [1], in assay [2], in assay [3], in assay [4], in [6] and in assay [7] was “inactive” throughout. Besides, the Potency result in [8], in assay [9] and in [10] was “inactive” throughout. For the same compound, the max response in assay [5] was 5.25%.
Take `CC1(C)C(O)C(C)(C)C1O` (stereo unspecified): the Potency entry in [1], in assay [2], in [3], in assay [4], in [6] and in assay [7] was “inactive” each time. In addition, the Potency entry in [8], in assay [9] and in assay [10] was “inactive” throughout. The max response in assay [5] was 0.527%.
With `CCCN1CCCC[C@H]1C(=O)Nc1c(C)cccc1C`, the Potency result in assay [1], in assay [2], in assay [3], in [4], in [6] and in [7] was “inactive” each time. For the same compound, the Potency entry in assay [8] and in assay [9] was “inactive” throughout. Moreover, the max response in [5] was 3.8%.
Consider `CC(C(=O)O)c1ccc(CC2CCCC2=O)cc1` (stereo unspecified), for which the Potency result in [1], in assay [2], in [3], in assay [4], in assay [6] and in assay [7] was “inactive” throughout. Further, the Potency result in assay [8], in assay [9] and in assay [10] was “inactive” in each case. Besides, in [5], the max response was -1.24%.
Take `CC(C)c1cc2c(cc1S(=O)(=O)O)[C@@]1(C)CCC[C@@](C)(C(=O)O)[C@@H]1CC2`: the Potency entry in assay [1], in [2], in assay [3], in assay [4], in assay [6] and in [7] was “inactive” each time. For the same compound, the Potency result in [8], in assay [9] and in assay [10] was “inactive” throughout. For the same compound, the max response in [5] is 1.39%.
As for `N[C@@H](C(=O)N[C@@H]1C(=O)N2C(C(=O)O)=C(Cl)CS[C@H]12)c1ccccc1`, the activity change, negative = cytotoxic in assay [1] was 0.227% [at 6.97 µM]; in assay [8], 1.49% [at 6.97 µM]. Also, the figures for the cytotoxicity increase in assay [2], in assay [7] and in assay [10] were 2.56% [at 6.97 µM], -14% [at 6.97 µM] and -14.3% [at 6.97 µM], respectively. The activity change, negative = cytotoxicity in [3] is 12.8% [at 6.97 µM]. Besides, the viability change, negative = cytotoxic in [4] is 3.66% [at 6.97 µM]. Further, the max response in assay [5] is 6.7%. In addition, in assay [6], the activity change is 0.0795% [at 6.97 µM, active compounds read high]. Also, the cytotoxicity in assay [9] was -20.4% [at 6.97 µM].
On to `COc1ccccc1OCC(O)CN1CCN(CC(=O)Nc2c(C)cccc2C)CC1` (stereo unspecified), for which the Potency result in [1], in assay [2], in assay [3], in [4], in assay [6] and in assay [7] was “inactive” each time. Besides, the Potency result in assay [8], in assay [9] and in assay [10] was “inactive” throughout. Besides, the max response in assay [5] is -12.4%.
For `Nc1c[n+](N2CCOCC2)no1`, the Potency entry in assay [1], in assay [2], in assay [3], in assay [4], in assay [6] and in assay [7] was “inactive” in each case. The Potency entry in assay [8], in [9] and in [10] was “inactive” throughout. The max response in assay [5] was 0.673%.
Regarding `CC(=O)Nc1c(I)cc(I)c(C(=O)O)c1I`, the Potency result in [1], in assay [2], in assay [3], in assay [4], in assay [6] and in assay [7] was “inactive” throughout. Further, the Potency entry in [8], in [9] and in assay [10] was “inactive” each time. In [5], the max response is 7.77%.
Turning to `O=c1cc(CO)occ1O`, the Potency result in assay [1], in [2], in assay [3], in assay [4], in [6] and in assay [7] was “inactive” throughout. In addition, the Potency entry in assay [8], in assay [9] and in assay [10] was “inactive” in each case. The max response in [5] is 3.18%.
For `CCOC(=O)c1c(C)n(C)c2ccc(O)cc12`, the Potency result in [1], in [2], in assay [3], in assay [4], in assay [6] and in assay [7] was “inactive” throughout. Besides, the Potency result in assay [8], in assay [9] and in assay [10] was “inactive” in each case. Further, in assay [5], the max response was -25.6%.
With `O=Cc1cccc([N+](=O)[O-])c1`, the Potency entry in assay [1], in [2], in assay [3], in assay [4], in [6] and in [7] was “inactive” each time. Besides, the Potency entry in assay [8], in [9] and in assay [10] was “inactive” in each case. In addition, the max response in assay [5] was 5.4%.
As to `C=COCC1CCC(CO)CC1` (stereo unspecified), the Potency entry in [1], in assay [2], in assay [3], in assay [4], in assay [6] and in assay [7] was “inactive” each time. Besides, the Potency entry in assay [8], in [9] and in assay [10] was “inactive” throughout. The max response in assay [5] is 11.5%.
Take `N#Cc1ccc(C2CCCc3cncn32)cc1` (stereo unspecified): the Potency entry in [1], in [2], in assay [3], in assay [4], in [6] and in assay [7] was “inactive” throughout. The Potency result in assay [8], in [9] and in [10] was “inactive” each time. In addition, the max response in [5] was 8.46%.
Take `CN(C)CCCNCCCN(C)C`: the Potency result in assay [1], in [2], in [3], in assay [4], in [6] and in assay [7] was “inactive” in each case. Moreover, the Potency entry in assay [8], in assay [9] and in [10] was “inactive” in each case. In [5], the max response is 5.75%.
As for `CC(C)(C)c1nnc(NS(=O)(=O)c2ccccc2)s1`, the Potency result in assay [1], in assay [2], in [3], in assay [4], in assay [6] and in assay [7] was “inactive” throughout. Besides, the Potency result in [8], in [9] and in [10] was “inactive” in each case. Further, in assay [5], the max response is 2.61%.

The values above are taken from PubChem BioAssay (Tox21).
